Assay [1] is described as follows: TOX21_p53_BLA_p2_viability: Viability Assessment in the Tox21 HCT-116 p53 Agonism Beta-lactamase Assay, Phase 2 (AID 2283591).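 Note: compound exposure lasted 16 h at 37 °C; actives lower the ATP signal meaning cytotoxicity.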 An outline of the steps: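 HCT116 p53-bla cells, 4000/well, dosed after 5 h plating (217-fold dilution of DMSO stocks) and incubated 16 h at 37C. Viability taken as cellular ATP by CellTiter-Glo luminescence after 30 min RT; signal loss marks cytotoxicity.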

Assay [2] addresses Cellular tumor antigen p53 (Homo sapiens) (UniProt P04637). The assay can be described thus: TOX21_p53_BLA_p2_ratio: Tox21 HCT-116 p53 Agonism Beta-lactamase Assay, Ratio, Phase 2 (AID 2283592). Put shortly:
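DMSO-normalized, positive-direction endpoint derived from the 460 nm/530 nm FRET ratio in HCT116 p53 beta-lactamase reporter cells exposed 16 h at 37C and loaded with CCF4-AM for 2 h.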

Assay [3] has the same target. The assay can be described thus: TOX21_p53_BLA_p3_ratio: Tox21 HCT-116 p53 Agonism Beta-lactamase Assay, Ratio, Phase 3 (AID 2283596). An outline of the steps: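 Cells were seeded at 4000/well, rested 5 h at 37C, then dosed with DMSO compound solutions (217-fold dilution) for 16 h. CCF4-AM substrate was loaded for 2 h at room temperature, and the 460/530 nm emission ratio was fitted for gain of signal versus DMSO.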

A short description of assay [4]: TOX21_p53_BLA_p4_viability: Viability Assessment in the Tox21 HCT-116 p53 Agonism Beta-lactamase Assay, Phase 4 (AID 2283597).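 Note: hits lower the luminescence signal meaning cytotoxicity.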 An outline of the steps:
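In this multiplexed secondary endpoint, HCT116 cells (4000 per well, compound at 5 h, 16 h treatment) received CellTiter-Glo after the beta-lactamase read. Luminescence after 30 min RT reflects ATP, and falling signal marks cytotoxicity.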

In assay [5] the target is Cellular tumor antigen p53 (Homo sapiens) (UniProt P04637). As to the kind of experiment: TOX21_p53_BLA_p5_ratio: Tox21 HCT-116 p53 Agonism Beta-lactamase Assay, Ratio, Phase 5 (AID 2283599). Put shortly: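 HCT-116 p53-bla cells (4000/well) plated 5 h, dosed with compound (217-fold DMSO dilution) for 16 h at 37 C; CCF4-AM substrate 2 h at room temperature. Activity is the 460/530 nm emission ratio (405 nm excitation), fitted in gain-of-signal direction versus DMSO.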
Chain of Cellular tumor antigen p53 (Homo sapiens) (P04637 whole entry, looked up): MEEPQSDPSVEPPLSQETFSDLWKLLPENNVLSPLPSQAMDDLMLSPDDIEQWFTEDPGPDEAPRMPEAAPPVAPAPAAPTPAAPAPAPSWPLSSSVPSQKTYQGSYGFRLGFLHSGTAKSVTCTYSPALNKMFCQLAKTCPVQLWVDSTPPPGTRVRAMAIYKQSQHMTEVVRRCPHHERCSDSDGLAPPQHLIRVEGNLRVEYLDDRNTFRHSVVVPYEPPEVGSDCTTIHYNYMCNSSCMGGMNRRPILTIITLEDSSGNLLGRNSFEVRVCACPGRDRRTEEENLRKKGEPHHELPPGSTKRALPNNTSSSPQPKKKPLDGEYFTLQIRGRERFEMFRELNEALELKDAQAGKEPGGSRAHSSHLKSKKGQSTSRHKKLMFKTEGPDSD

Assay [6] can be described thus: TOX21_p53_BLA_p5_viability: Viability Assessment in the Tox21 HCT-116 p53 Agonism Beta-lactamase Assay, Phase 5 (AID 2283600). An outline of the steps:
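Here cell health was gauged by ATP levels in wells holding 4000 cells, each treated 16 h with DMSO-delivered compounds at 217-fold dilution; reduced luminescence marked toxicity.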

For assay [7], the target named is Cellular tumor antigen p53 (Homo sapiens) (UniProt P04637). As to the kind of experiment: TOX21_p53_BLA_p4_ratio: Tox21 HCT-116 p53 Agonism Beta-lactamase Assay, Ratio, Phase 4 (AID 2283601). Put shortly: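 HCT-116 p53 beta-lactamase reporter cells (4000/well) preincubated 5 h, then compound (217-fold dilution of DMSO stock) for 16 h at 37C. CCF4-AM substrate added 2 h at room temperature; 460/530 nm emission ratio fitted upward versus DMSO.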

For assay [8], the target named is PGR (gene 5241) (UniProt P06401). As to the kind of experiment: TOX21_PR_BLA_Followup_Antagonist_ratio: Tox21 HEK293 Progesterone Receptor (PR) Antagonism Beta-lactamase Follow-Up Assay, Ratio (AID 2283934).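 Note: PR-UAS-bla HEK293T cells stimulated with 1 nM R5020 agonist for 16 hr.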 Put shortly: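 Measured in PR-UAS-bla HEK293T cells co-treated with compound and 1 nM promegestone for 16 hr; beta-lactamase ratio read after 2 h FRET substrate loading, with parallel CellTiter-Glo cytotoxicity.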
Chain of PGR (gene 5241) (P06401 whole entry, looked up): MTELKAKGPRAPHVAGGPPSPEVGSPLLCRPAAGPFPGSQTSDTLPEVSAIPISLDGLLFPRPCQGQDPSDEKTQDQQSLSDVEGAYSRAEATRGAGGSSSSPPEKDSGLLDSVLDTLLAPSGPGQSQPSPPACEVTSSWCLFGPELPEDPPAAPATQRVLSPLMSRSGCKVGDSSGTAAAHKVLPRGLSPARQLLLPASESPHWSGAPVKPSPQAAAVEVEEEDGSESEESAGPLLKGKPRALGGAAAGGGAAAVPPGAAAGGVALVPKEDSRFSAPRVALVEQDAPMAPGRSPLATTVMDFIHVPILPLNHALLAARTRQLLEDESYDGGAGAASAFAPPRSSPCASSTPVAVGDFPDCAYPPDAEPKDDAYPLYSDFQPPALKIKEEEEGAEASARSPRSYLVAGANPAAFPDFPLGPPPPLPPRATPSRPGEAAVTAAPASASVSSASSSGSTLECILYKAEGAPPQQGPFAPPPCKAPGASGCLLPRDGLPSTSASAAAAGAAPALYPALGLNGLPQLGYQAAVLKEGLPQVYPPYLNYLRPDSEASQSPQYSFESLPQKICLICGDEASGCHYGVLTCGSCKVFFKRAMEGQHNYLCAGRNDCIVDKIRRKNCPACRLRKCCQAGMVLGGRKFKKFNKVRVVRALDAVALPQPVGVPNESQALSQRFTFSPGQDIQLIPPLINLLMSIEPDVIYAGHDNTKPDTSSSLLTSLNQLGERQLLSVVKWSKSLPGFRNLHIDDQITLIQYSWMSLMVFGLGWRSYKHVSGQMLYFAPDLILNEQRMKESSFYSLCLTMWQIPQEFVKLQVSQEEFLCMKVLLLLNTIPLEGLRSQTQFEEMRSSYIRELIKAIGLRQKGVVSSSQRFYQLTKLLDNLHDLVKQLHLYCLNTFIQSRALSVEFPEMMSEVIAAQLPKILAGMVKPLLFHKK

Assay [9] can be described thus: TOX21_PR_BLA_Followup_Agonist_viability: Viability Assessment in the Tox21 HEK293 Progesterone Receptor (PR) Agonism Beta-lactamase Follow-Up Assay (AID 2283935).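 Note: signal loss means lower viability so actives are cytotoxic.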 An outline of the steps:
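Viability is read as CellTiter-Glo luminescence, where loss of signal indicates cytotoxicity. The cells are PR-UAS-bla HEK293T given compounds for 16 hr at 37C and 5% CO2, in the same wells used for the bla readout.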

Assay [10] is described as follows: TOX21_PR_BLA_Followup_Antagonist_viability: Viability Assessment in the Tox21 HEK293 Progesterone Receptor (PR) Antagonism Beta-lactamase Follow-Up Assay (AID 2283936).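 Note: cells exposed to compound with R5020 agonist for 16 h; hits lower the luminescence signal meaning cytotoxicity.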 Put shortly: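 PR-UAS-bla HEK293T cells in medium with 2% charcoal-stripped FBS were treated with compounds plus R5020 for 16 hr at 37C. After the beta-lactamase read, CellTiter-Glo was added to the same wells and luminescence read after 30 min at room temperature.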

Assay [11] has as its target PGR (gene 5241) (UniProt P06401). The assay can be described thus: TOX21_PR_LUC_Followup_Antagonist: Tox21 HEK293 Progesterone Receptor (PR) Antagonism Luciferase Follow-Up Assay (AID 2283938).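 Note: curve fitted upward as signal gain over DMSO baseline despite antagonist label.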 Put shortly:
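Luciferase reporter in HEK293-PR-A-luc cells: 16 h compound treatment at 37C, ONE-Glo luminescence detection, DMSO as negative control and baseline.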

The nature of assay [12]: TOX21_PR_LUC_Followup_Agonist_viability: Viability Assessment in the Tox21 HEK293 Progesterone Receptor (PR) Agonism Luciferase Follow-Up Assay (AID 2283941).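 Note: loss of signal means cytotoxicity so actives lower viability.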 An outline of the steps: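 Seeding: HEK293-PR-A-luc, 3,000 cells/well, 5 h at 37C. Treatment: compound in DMSO, 16 h, 37C. Read: CellTiter-Glo ATP luminescence, signal loss taken as lower viability.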

The structures appear in SMILES notation. Records with an inconclusive call do not appear. The source made the active and inactive calls. Rule for the calls: active = hit-call score of the fitted dose curve at least 0.9, where 1 is the maximum; inconclusive = response in the unintended direction; inactive = score below 0.9.

Regarding `C[C@H]1[C@@H](OC(=O)CCC(=O)O)O[C@@H]2OC3(C)CC[C@H]4[C@H](C)CC[C@@H]1[C@@]24OO3`, the result in [1], in [2], in assay [3], in assay [4], in assay [5] and in [6] was inactive. The result in assay [7] was inactive.
Take `O=[N+]([O-])c1ccc2ncccc2c1`: the compound was classed as inactive in [1], in [2], in assay [3], in [4], in assay [5] and in assay [6]. In addition, the outcome in assay [7] was inactive.
For `O=C(O)C(S)C(S)C(=O)O` (centres undefined), the outcome in [1], in assay [2], in assay [3], in assay [4], in assay [5] and in assay [6] was inactive. Further, in assay [7], the outcome was inactive.
`CC(C)NCC(O)COc1ccc(COCCOC(C)C)cc1` (centres undefined): the compound was classed as inactive in [1], in [2], in assay [3], in assay [4], in assay [5] and in assay [6]. In addition, the outcome in [7] was inactive.
With `C=CC1=C(C)C2=CC3=NC(=C(CC(=O)[O-])C4=NC(=C(C)C4=C([O-])[O-])C=c4[n-]c(c(C)c4CC)=CC1=N2)[C@@H](CCC(=O)[O-])[C@@H]3C.[Cu+2].[Na+].[Na+].[Na+]`, the result in assay [1], in assay [2], in [3], in assay [4], in assay [5] and in assay [6] was inactive. In assay [7], the result was inactive.
For the compound `CCC=CC#N`, the call in assay [1], in [2], in assay [3], in assay [4], in assay [5] and in [6] was inactive. The result in assay [7] was inactive.
Consider `CC(Cl)C(Cl)Cl` (centres undefined), for which the outcome in assay [1], in [2], in assay [3], in [4], in assay [5] and in assay [6] was inactive. In assay [7], the outcome was inactive.
On to `CC(CN(C)C)C(C)(O)Cc1ccc(Cl)cc1` (centres undefined), for which the compound was called inactive in assay [1], in assay [2], in assay [3], in assay [4], in [5] and in assay [6]. The result in [7] was inactive.
For the compound `CS(=O)(=O)c1ccc([C@@H](O)[C@@H](CO)NC(=O)C(Cl)Cl)cc1`, the result in assay [1], in [2], in [3], in assay [4], in assay [5] and in [6] was inactive. In addition, the result in [7] was inactive.
Take `CCN(CC)C(C)=O`: the compound was called inactive in assay [1], in assay [2], in assay [3], in assay [4], in assay [5] and in assay [6]. The result in assay [7] was inactive.
Regarding `CCCCCCCCCCCCCCCCCCCCCC(=O)Nc1ccn([C@@H]2O[C@H](CO)[C@@H](O)[C@@H]2O)c(=O)n1`, the compound was classed as inactive in [1], in assay [4], in assay [5] and in assay [6]. Besides, the AC50 – broadly, the concentration at which the activity in the assay is half-maximal – in assay [2] is 19 µM (active); in assay [3], 23 µM (active); in assay [7] it was 14.3 µM (active).
For `S=C1SCN(Cc2ccccc2)CN1Cc1ccccc1`, the compound was called inactive in [1], in [2], in assay [3], in [4], in [5] and in [6]. Besides, the result in assay [7] was inactive.
`CCOC(=O)c1cccc(N)c1`: the compound was classed as inactive in assay [1], in [2], in assay [3], in [4], in [5] and in assay [6]. Further, the result in assay [7] was inactive.
As to `Cc1cc(NS(=O)(=O)c2ccc(N)cc2)nc(C)n1`, the compound was called inactive in assay [1], in assay [2], in [3], in assay [4], in [5] and in [6]. Also, in [7], the result was inactive.
As to `NC(=O)c1ncn([C@@H]2O[C@H](CO)[C@@H](O)[C@H]2O)c1O`, the outcome in [1], in assay [2], in assay [3], in assay [4], in [5] and in assay [6] was inactive. The outcome in assay [7] was inactive.
As to `OCc1ccccn1`, the compound was classed as inactive in assay [1], in [2], in [3], in assay [4], in [5] and in assay [6]. Also, the outcome in assay [7] was inactive.
Consider `CC(C)[N+]1(C)[C@@H]2CC[C@H]1CC(OC(=O)C(CO)c1ccccc1)C2` (some centres undefined), for which the call in [1], in assay [2], in assay [3], in assay [4], in assay [5] and in assay [6] was inactive. In addition, the outcome in assay [7] was inactive.
In the case of `CC(C)C(O)C(C)(C)CO` (centres undefined), the compound was called inactive in assay [1], in assay [2], in [3], in [4], in [5] and in [6]. The result in [7] was inactive.
On to `NCCNCCNCCN`, for which the compound was classed as inactive in [1], in assay [2], in assay [3], in [4], in [5] and in assay [6]. For the same compound, the result in assay [7] was inactive.
In the case of `CC(=O)OC[C@H]1O[C@@H](n2ncc(=O)[nH]c2=O)[C@H](OC(C)=O)[C@@H]1OC(C)=O`, the result in assay [1], in [4] and in assay [6] was inactive. In addition, the AC50 in [2] was 2.04 µM (active); in assay [3], 3.15 µM (active); in [5], 2.02 µM (active); in assay [7], 2.61 µM (active).
Consider `C[C@@H]1NC(=O)[C@@H](N)CNC(=O)[C@H](C2CCNC(N)=N2)NC(=O)/C(=C/NC(N)=O)NC(=O)[C@H](CNC(=O)C[C@@H](N)CCCN)NC1=O` (some centres undefined), for which the compound was classed as inactive in [1], in [2], in [3], in assay [4], in assay [5] and in assay [6]. Besides, the result in [7] was inactive.
With `O=S(=O)(O)C(F)(F)F`, the compound was classed as inactive in [1], in assay [2], in assay [3], in assay [4], in assay [5] and in assay [6]. Besides, the result in assay [7] was inactive.
Take `CC(C)NC(=O)c1ccccc1N`: the call in [1], in [2], in assay [3], in assay [4], in assay [5] and in assay [6] was inactive. In assay [7], the result was inactive.
In the case of `Cc1nnc(NS(=O)(=O)c2ccc(N)cc2)s1`, the compound was classed as inactive in assay [1], in [2], in assay [3], in [4], in assay [5] and in assay [6]. In addition, the outcome in [7] was inactive.
For the compound `c1ccc2c(c1)CCc1ccccc1N2`, the call in assay [1], in [2], in assay [3], in assay [4], in [5] and in assay [7] was inactive. Moreover, the result in assay [8], in [9], in assay [10], in assay [11] and in assay [12] was inactive.

Values taken from PubChem BioAssay (EPA / NIEHS).
